High-throughput results deposited in PubChem BioAssay by National Center for Advancing Translational Sciences (NCATS).
Hits are enriched below; roughly 9.3% of the tested compounds scored in any of these assays.
ELG1 DNA repair: qHTS screen for small molecules that inhibit ELG1-dependent DNA repair in human embryonic kidney (HEK293T) cells expressing luciferase-tagged ELG1; HEK293T ELG1-luciferase reporter, luminescence, 16 h; DNA damage induced by 5-fluorouridine; 2.3% of 330,000 active; Potency, µM (series often up to 46.1 µM), for the others: top-dose activity change, negative = inhibition, actives largely listed as inhibitors; also: % is scaled to controls: 0 for no effect and ±100 for the full control effect; nearly all actives have a fitted effect of over 55% in size
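Step one: seed 2,000 cells per well. Step two: pin-transfer compound or DMSO alongside 5-fluorouridine. Step three: incubate 16 hr, 37 °C, 5% CO2. Step four: add ONE-Glo, wait 30 min, read luminescence.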
ELG1 genotox: qHTS screen for small molecules that induce genotoxicity in human embryonic kidney (HEK293T) cells expressing luciferase-tagged ELG1 | AID 504466, 2011 | HEK293T ELG1-luciferase reporter, luminescence, 16 h | 1.3% of 330,000 active | Potency, µM (highest dose often 46 µM), for inactives: top-dose activity change, positive = activation, hits mostly activators; also: % of control where 0% means no effect; nearly all actives have a fitted effect of over 60% in size
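After overnight (16 hr) compound treatment at 37 °C, ELG1-luciferase HEK293T cells were lysed with ONE-Glo; luminescence quantified 30 min later at room temperature.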
NPC1 promoter act: qHTS Assay for NPC1 Promoter Activators. Huh7 NPC1 promoter luciferase reporter, 24 h. Potency, µM (highest dose often 9.22 µM), for the others: at the highest dose activation, most hits filed as activators. 2.4% of 320,000 active. AID 485313, 2010; also: % of control where 0% means no effect; nearly all actives have a fitted effect of over 60% in size
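In 1536-well qHTS, Huh7 cells harboring an NPC1 promoter–luciferase construct received compound for 24 h; activation was quantified by luminescence following luciferase reagent addition.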
Rab9 promoter act: qHTS Assay for Rab9 Promoter Activators. Huh7 Rab9 promoter-luciferase reporter, luminescence, 24 h. Potency, µM (doses to about 9.22 µM), inactives show at the top dose activation, negative = inhibition, most hits filed as activators. 2.8% of 320,000 active. AID 485297, 2010; also: % of control where 0% means no effect; nearly all actives have a fitted effect of over 60% in size
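Huh7 reporter line, Rab9 promoter upstream of luciferase. Compound exposure 24 h at 37 °C in reduced-serum medium with 10% FBS. Read-out: luminescence.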
SMN2 splice up: qHTS Assay for Enhancers of SMN2 Splice Variant Expression | HEK293 SMN2-luciferase splicing reporter, luminescence, 30-36 h | 2.8% of 210,000 active | Potency, µM (titrated, usually from 46.1 µM), inactives show at the highest dose activity change, positive = activation, most hits filed as activators; also: % of control where 0% means no effect; nearly all actives have a fitted effect of over 55% in size
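qHTS luciferase splicing reporter: luminescence rises when SMN2 exon 7 is included in transfected HEK293 cells. Compound exposure lasted 30-36 h at 37C, with 4.5 mM final sodium butyrate as control, followed by a ONE-Glo read.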
FLuc counter: qHTS profiling assay for firefly luciferase inhibitor/activator using purifed enzyme and Km concentrations of substrates (counterscreen for miR-21 project); 6.9% of 360,000 active; purified FLuc, Km substrates, luminescence inhibition; Potency, µM (series often up to 57.5 µM), for inactives: at the top dose activity change, negative = inhibition, actives largely listed as inhibitors; Luciferin 4-monooxygenase (Photinus pyralis), P08659;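 also: plate controls were vehicle for no effect and reference inhibitor for full effect; nearly all actives have a fitted effect of over 55% in size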
Target sequence (P08659 whole entry, looked up): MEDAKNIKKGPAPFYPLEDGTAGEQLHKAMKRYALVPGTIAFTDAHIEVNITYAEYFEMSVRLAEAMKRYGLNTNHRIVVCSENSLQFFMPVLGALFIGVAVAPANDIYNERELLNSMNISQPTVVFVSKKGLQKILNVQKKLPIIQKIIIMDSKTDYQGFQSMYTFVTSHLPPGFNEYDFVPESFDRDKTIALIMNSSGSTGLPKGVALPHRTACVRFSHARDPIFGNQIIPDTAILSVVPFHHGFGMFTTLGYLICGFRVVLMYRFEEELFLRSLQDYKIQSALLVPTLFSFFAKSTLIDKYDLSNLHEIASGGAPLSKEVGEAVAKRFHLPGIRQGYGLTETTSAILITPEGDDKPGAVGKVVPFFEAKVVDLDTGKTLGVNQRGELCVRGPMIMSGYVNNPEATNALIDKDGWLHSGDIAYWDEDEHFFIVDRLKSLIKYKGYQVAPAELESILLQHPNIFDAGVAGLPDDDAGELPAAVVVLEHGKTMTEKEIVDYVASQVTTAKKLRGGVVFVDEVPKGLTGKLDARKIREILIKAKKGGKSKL
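Biochemical qHTS of compounds, final roughly 60 µM downward over six points, against 10 nM purified firefly luciferase using Km concentrations of substrates (10 uM D-luciferin, 10 uM ATP) in Tris acetate pH 7.5 buffer; luminescence output.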
* = called active by the depositor; ? = inconclusive; / = no result shown; [ ] = dose if it differs, or a comment. Calls follow the shape of the dose curve; as a rule, active = well fitted curve in the direction sought with a large enough effect; inconclusive = small, poorly fitted or top-dose-only effect, or another doubt; inactive = no such curve, though single readings can be large; an effect the other way counts as inactive or inconclusive. Potency is read from the fitted curve at half-maximal effect.

SMILES	ELG1 DNA repair	ELG1 genotox	NPC1 promoter act	Rab9 promoter act	SMN2 splice up	FLuc counter
O=C(Nc1ccc(Br)cc1)N1CCCCCC1	?	?	?	2.2µM*	/	11µM*
O=S(Cc1ccc(Br)cc1)Cc1nnc(SCc2ccc(Cl)cc2)n1-c1ccccc1 (centres undefined)	?	-6%	-5%	-12%	-43%	-3%
COC(=O)c1[nH]c2ccc(C)cc2c1NC(=O)c1ccccc1[N+](=O)[O-]	-14%	1%	0%	2%	-4%	5%
C=CCn1c(N)c(C(=O)NCC2CCCO2)c2nc3ccccc3nc21 (centres undefined)	10µM*	-7%	0%	-4%	/	-3%
Cc1cccc(NC(=S)NCc2ccc3c(c2)cc(C)n3C)c1C	26µM*	-5%	3%	1%	-17%	-6%
Cc1ccc(NC(=O)C(=O)c2cn(CC(=O)N3CCCCC3)c3ccccc23)cc1	-11%	-1%	1%	-2%	4%	9.5µM*
CCCn1c(SCC(=O)N2CCCC2=O)nc2ccccc2c1=O	-4%	-1%	0%	2%	/	2%
O=C(CSc1nnc(-c2ccco2)o1)N1c2ccccc2CCc2ccccc21	12µM*	-11%	-3%	0%	-72%	-2%
Brc1c(OCCOCCn2cncn2)ccc2ccccc12	?	?	3%	6%	17%	?
CC(C)CN(C(=O)COC(=O)c1cccnc1Cl)c1c(N)n(Cc2ccccc2)c(=O)[nH]c1=O	0%	2%	-3%	0%	/	5%
CC(C(=O)NCc1ccccc1)N1C(=O)CN(C)C(=O)c2ccccc21 (centres undefined)	1%	1%	13%	-5%	-7%	5%
Cn1c2ccccc2c(=O)c2ccc(C#Cc3ccc(N)cc3)cc21	-35%	5%	16%	21%	/	?
CCOCC(=O)Nc1c(C(=O)Nc2ccc3c(c2)OCCO3)oc2ccccc12	?	?	1.4µM*	0.71µM*	2.8µM*	-15%
CCCCn1nc(NC(=O)c2cccs2)c2cc3cc(OC)ccc3nc21	?	0%	-1%	-6%	9%	19µM*
c1ccc(CNc2ncnc3c2oc2ccccc23)nc1	?	12%	1%	24%	-11%	19µM*
COc1ccc(-c2cn(Cc3ccc([N+](=O)[O-])cc3)nn2)cc1	-1%	3%	0%	10%	/	?
CCOC(=O)N1CCN(C(=O)c2ccc3nc(N4CCC(C)CC4)sc3c2)CC1	?	1%	19%	23%	-11%	?
O=C1NC(=S)S/C1=C\c1ccc2ccccc2c1	?	12%	30%	?	/	9.5µM*
COc1cccc(/C=C/C(=O)c2ccc(NC3=NCCCS3)cc2)c1	?	?	-3%	1%	-26%	11µM*
O=C(COC(=O)c1nc(Cl)c(Cl)c(Cl)c1Cl)c1ccc[nH]1	?	?	4%	0%	/	4%
COc1ccc2c(c1)c(=O)c(S(=O)(=O)c1ccccc1)cn2CC(=O)Nc1ccc2c(c1)OCO2	/	/	/	/	1%	-2%
CCOC(=O)C1CCN(C(=O)c2cc3c(OC)c(OC)c(OC)cc3[nH]2)CC1	?	9%	-3%	-3%[1.84 µM]	/	-4%
O=C(O)CSc1nnc(-c2ccc3c(c2)OCO3)o1	7%	1%	-2%	-3%	-1%	?
COc1ccc(/C=C2\SC(=S)N(CCC(=O)N(CCO)c3ccccc3)C2=O)cc1OC	-8%	-3%	-6%	-7%[1.84 µM]	/	-4%
O=C(COC(=O)c1ccccc1Br)NC1CCCC1	?	?	29%	21%	/	17µM*
SMILES	ELG1 DNA repair	ELG1 genotox	NPC1 promoter act	Rab9 promoter act	SMN2 splice up	FLuc counter
COc1cccc(Nc2nc(CN3CCOCC3)nc3sc4c(c23)CCCC4)c1	10µM*	-3%	-1%	-1%	3%	-12%
COc1cc(SC)ccc1C(=O)OCC(=O)NC1CCCC1	?	?	1%	?	-4%	24µM*
Cc1ccc(Nc2cc(C(=O)NCCCN3CCOCC3)c3ccccc3n2)cc1C	?	0%	16%	-4%	/	12µM*
COCCNC(=S)N/N=C(\C)c1ccc2cc(OC)ccc2c1	?	-8%	-2%	0%	-26%	-15%
COc1cccc2cc(C(=O)Nc3ccc(F)c(F)c3)c(=O)oc12	/	/	/	/	2%	0%
CCOc1ccc(/C=C/C2=Cc3c(sc(NC(=O)CSc4n[nH]c(N)n4)c3C#N)C(C)(C)C2)cc1	?	-16%	11%	1%	3%	9.5µM*
O=c1[nH]nnc2sc3c(c12)CCCC3	13µM*	-12%	0%	4%	10%	-3%
COc1ccccc1N(C)S(=O)(=O)c1ccc(C(=O)Nc2cc(F)ccc2C)cc1	18µM*	-7%	/	/	/	/
Cc1ccccc1OCCn1c(=O)sc2ccccc21	?	1%	0%	0%	-30%	-20%
CC(=O)N1CCN(C(=S)c2ccc([N+](=O)[O-])cc2)CC1	23%	-1%	-2%	-6%	-17%	6%
CCn1c(C(=O)N2CCC(C(=O)NCCCSC3CCCCC3)CC2)cc2sccc21	21µM*	-25%	0%	-5%	-39%	10%
COc1ccccc1C(=O)NC(=O)Nc1cccc(Cl)c1	?	?	?	4µM*	/	2.7µM*
CN1CCN(C2=C(NS(=O)(=O)c3cccs3)C(=O)c3ccccc3C2=O)CC1	-28%	-6%	17%	?	/	-19%
Cc1ccc(/C=N/NC(=O)c2ccco2)cc1	?	?	1.8µM*	1.4µM*	/	3.8µM*
CC(Oc1ccc(Cl)cc1Cl)C(=O)Nc1cccc(O)c1 (centres undefined)	?	17%	0%	-4%	-1%	17µM*
